Assay outcomes from PubChem BioAssay.
PfM18AAP inh-1 = PfM18AAP enzyme inhibition; recombinant PfM18AAP, H-Glu-NHMec fluorogenic cleavage; inhibition, % at 7.35 µM; 1.2% of 290,000 active; AID 1822;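 active = inhibition above the campaign mean inhibition over all tested compounds plus 3 SD, cut at about 28% in these data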;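 note: 0% = plate median of test compound wells and 100% = 2 mM ZnCl2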
ALR inh = human ALR oxidase inhibition via reduced H2O2. P55789. purified ALR, DTT oxidation, H2O2 HRP-luminol luminescence. inhibition, % (concentration not given with the values). 3.8% of 290,000 active;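 active = mean replicate inhibition above about 79%, with every replicate also reaching it, limit read from the data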
Target sequence (P55789 whole entry, looked up): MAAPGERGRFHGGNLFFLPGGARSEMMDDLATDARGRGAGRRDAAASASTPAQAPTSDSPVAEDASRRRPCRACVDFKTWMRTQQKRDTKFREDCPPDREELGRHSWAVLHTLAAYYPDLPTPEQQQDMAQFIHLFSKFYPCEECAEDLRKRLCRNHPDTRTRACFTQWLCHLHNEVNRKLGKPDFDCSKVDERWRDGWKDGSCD
HIF act = HIF pathway transcriptional activation; U2OS HRE-luciferase reporter, luminescence; normalized: DMSO 0%, desferrioxamine 100%; activation, % at 7.5 µM (by protocol); 0.32% of 300,000 active;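 active = mean activation of at least 10% of the iron chelator positive control signal, with at least half of replicates also reaching 10%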
Mot1-301 SUMO = inhibitors of SUMOylation pathway: yeast Mot1-301 growth rescue; S. cerevisiae Mot1-301 growth rescue, ATP luminescence, 38.5C; percent above DMSO median, 100 means doubled; growth rescue, % at 18.8 µM; 1% of 320,000 active; AID 2716;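 active = every valid replicate shows activation above 250% relative to neutral control wells; inactive = the rest, any valid replicate at or below 250%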;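 note: OY570 slx delta 5 strain wells were the positive control but not used for scaling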
PfM18AAP inh-2 = confirmation of Plasmodium falciparum M18 aspartyl aminopeptidase inhibitors. shares compounds with PfM18AAP inh-1. 28% of 2,400 active. inhibition, % at 7.35 µM. AID 2170. recombinant PfM18AAP, H-Glu-NHMec fluorogenic cleavage;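 active = mean inhibition over replicate wells above the hit cutoff set for the earlier primary screen, cut at about 29% in these data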;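 note: 0% = median of test compound wells and 100% = 2 mM ZnCl2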
CTSL1 confirm = counter-screen for PFM18AAP inhibitors: confirmation of human cathepsin L inhibitors | shares compounds with PfM18AAP inh-1 | purified cathepsin L1, Z-Leu-Arg-MCA fluorescence | inhibition, % at 5.96 µM | 2,400 tested, under 10 active | AID 2178;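 active = average inhibition across replicates above the hit cutoff set in the earlier primary screen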;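 note: 0% = median of test compound wells and 100% = Z-Phe-Ala-diazomethylketone 1 µM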
Target sequence (P07711 whole entry, looked up): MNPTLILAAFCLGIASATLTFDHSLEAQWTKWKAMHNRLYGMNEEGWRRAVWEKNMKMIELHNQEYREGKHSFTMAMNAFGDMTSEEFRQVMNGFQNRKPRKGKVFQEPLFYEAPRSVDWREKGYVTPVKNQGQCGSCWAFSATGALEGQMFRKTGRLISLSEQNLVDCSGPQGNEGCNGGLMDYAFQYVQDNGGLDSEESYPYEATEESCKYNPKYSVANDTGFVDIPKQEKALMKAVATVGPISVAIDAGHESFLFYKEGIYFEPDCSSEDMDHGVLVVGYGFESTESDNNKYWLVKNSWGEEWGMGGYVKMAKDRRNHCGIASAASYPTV
* = called active by the depositor. The list is not random: actives were taken first. Their share in the collection is about 5.3%.

What do the screens show for `O=C(NCCCN1CCOCC1)c1ccccc1NS(=O)(=O)c1cc([N+](=O)[O-])ccc1Cl`?
PfM18AAP inh-1: -3; ALR inh: -2; HIF act: 0; Mot1-301 SUMO: -14

How did NC(=O)c1ccccc1NC(=O)c1cc(S(=O)(=O)N2CCCCC2)ccc1N1CCOCC1 do in these assays?
Mot1-301 SUMO: -8

Results for CC1CCCN(C(c2ccccc2)c2sc3ncnn3c2O)C1 (centres undefined) ?
PfM18AAP inh-1: 55*; ALR inh: inconclusive; HIF act: 0; Mot1-301 SUMO: 5; PfM18AAP inh-2: -28; CTSL1 confirm: 1

What do the screens show for `C=CCn1c(=NC(=O)c2ccc(S(=O)(=O)N3CCc4ccccc4C3)cc2)sc2cc(S(N)(=O)=O)ccc21`?
PfM18AAP inh-1: 3; ALR inh: -2; HIF act: -5; Mot1-301 SUMO: 3

Results for CCOc1cc(C2NC(=O)NC2=O)ccc1O (centres undefined) ?
PfM18AAP inh-1: 35*; ALR inh: 32; HIF act: 0; Mot1-301 SUMO: -11; PfM18AAP inh-2: -42; CTSL1 confirm: -5

Results for Cc1cc(C)c(S(=O)(=O)NC2CC3CCC2C3)c(C)c1 (centres undefined) ?
PfM18AAP inh-1: 1; ALR inh: -13; HIF act: 1; Mot1-301 SUMO: 24

What do the screens show for `Cc1cc(OCCCn2ccnc2)cc(C(C)C)c1`?
PfM18AAP inh-1: -7; HIF act: 0; Mot1-301 SUMO: 12

Results for COc1cc(/C=N/N2CCN(Cc3ccccc3)CC2)cc(OC)c1OC(C)=O ?
PfM18AAP inh-1: 36*; ALR inh: -23; HIF act: 1; Mot1-301 SUMO: -1; PfM18AAP inh-2: 3; CTSL1 confirm: 3

What do the screens show for `CCOC(=O)c1ccc(NC(=O)c2sc3nc(N4CCOCC4)c4c(c3c2N)CCCC4)cc1`?
PfM18AAP inh-1: 42*; ALR inh: -3; HIF act: 0; Mot1-301 SUMO: 14; PfM18AAP inh-2: -17; CTSL1 confirm: -2

How did Cc1ccccc1N1CCN(C2=NC(=O)/C(=C\c3cccs3)S2)CC1 do in these assays?
PfM18AAP inh-1: 4; ALR inh: -1; HIF act: 4; Mot1-301 SUMO: -1

How did COCc1cc(C)c(C#N)c(=S)[nH]1 do in these assays?
PfM18AAP inh-1: 32*; ALR inh: 21; HIF act: 0; Mot1-301 SUMO: -10; PfM18AAP inh-2: 35*; CTSL1 confirm: -1

What do the screens show for `Oc1c(C=C2N=c3ccccc3=N2)sc(=S)n1C1CCCCC1`?
PfM18AAP inh-1: 7; ALR inh: -1; HIF act: 0; Mot1-301 SUMO: 4

What do the screens show for `Nc1c(C(=O)NCCc2ccccc2)sc2nc(N3CCOCC3)c3c(c12)CCCC3`?
PfM18AAP inh-1: 37*; HIF act: 0; Mot1-301 SUMO: -3; PfM18AAP inh-2: -17; CTSL1 confirm: -3

What do the screens show for `CSc1ccc(/C=N\Nc2nncn2N)cc1`?
PfM18AAP inh-1: 53*; ALR inh: -1; HIF act: 1; Mot1-301 SUMO: -9; PfM18AAP inh-2: -16; CTSL1 confirm: -4

How did N#Cc1c(N)oc(-c2ccc3c(c2)OCO3)c1-c1ccc2c(c1)OCO2 do in these assays?
PfM18AAP inh-1: 48*; ALR inh: 6; HIF act: 1; Mot1-301 SUMO: -22; PfM18AAP inh-2: 16; CTSL1 confirm: -2

What do the screens show for `NC(=O)Nn1c(CCC(=O)O)ccc1-c1ccc(Cl)cc1`?
PfM18AAP inh-1: 6; ALR inh: 53; HIF act: -1; Mot1-301 SUMO: 51

What do the screens show for `COc1ccc(/C=N/Nc2nc(C(=O)O)cs2)cc1`?
PfM18AAP inh-1: 34*; ALR inh: 30; HIF act: 2; Mot1-301 SUMO: -4; PfM18AAP inh-2: -4; CTSL1 confirm: 0

How did Cc1nc2ccc(S(=O)(=O)NC(C(=O)NCc3ccc4c(c3)OCO4)C(C)C)cc2s1 (centres undefined) do in these assays?
PfM18AAP inh-1: -2; ALR inh: -37; Mot1-301 SUMO: 403

What do the screens show for `CCC1CCCCN1CCCNC(=O)c1ccc2c(c1)NC(=O)CN2C` (centres undefined)?
PfM18AAP inh-1: 32*; ALR inh: -2; HIF act: 0; Mot1-301 SUMO: 10; PfM18AAP inh-2: -13; CTSL1 confirm: 5

How did O=C(NC1=NCCS1)c1cc(-c2ccc(-c3ccccc3)cc2)nc2ccccc12 do in these assays?
PfM18AAP inh-1: 1; ALR inh: -10; HIF act: 2; Mot1-301 SUMO: 7

How did Cc1ccccc1-c1nc(CS(=O)(=O)CC(=O)N2CCN(C)CC2)c(C)o1 do in these assays?
PfM18AAP inh-1: 6; ALR inh: -12; HIF act: 0; Mot1-301 SUMO: 4

Results for COC(=O)CN(n1cnnc1)S(=O)(=O)c1ccccc1Cl ?
PfM18AAP inh-1: 87*; ALR inh: -6; HIF act: 0; Mot1-301 SUMO: -11; PfM18AAP inh-2: 77*; CTSL1 confirm: -5

Results for CCC(C)NCCOCCOc1ccc(C)cc1Br (centres undefined) ?
PfM18AAP inh-1: 32*; ALR inh: -9; HIF act: 0; Mot1-301 SUMO: 123; PfM18AAP inh-2: -26; CTSL1 confirm: -1

Results for CC(C)(C)c1ccc(C(=O)NNC(=S)NCc2ccco2)cc1 ?
PfM18AAP inh-1: -2; ALR inh: 0; HIF act: 0; Mot1-301 SUMO: 1

How did CCN1C(=S)SC(=O)C1=C1C=C(C)OC(C)=C1 do in these assays?
PfM18AAP inh-1: -1; ALR inh: -5; HIF act: 1; Mot1-301 SUMO: 11

What do the screens show for `Cc1ccc(S(=O)(=O)Nn2cnnc2)cc1`?
PfM18AAP inh-1: 65*; HIF act: -1; Mot1-301 SUMO: 9; PfM18AAP inh-2: 56*; CTSL1 confirm: -2

How did Cc1nc2c(c(=O)c3ccccc3n2C)c(=O)n1C1CCCCCC1 do in these assays?
PfM18AAP inh-1: -5; ALR inh: -12; HIF act: 0; Mot1-301 SUMO: 16

What do the screens show for `COc1ccccc1NS(=O)(=O)c1cc(NC(=O)c2cccs2)ccc1N1CCCC1`?
PfM18AAP inh-1: 36*; ALR inh: -5; HIF act: 0; Mot1-301 SUMO: 52; PfM18AAP inh-2: -4; CTSL1 confirm: 3

How did CN(CC(=O)Nn1cnnc1)S(=O)(=O)c1ccccc1 do in these assays?
PfM18AAP inh-1: 32*; ALR inh: -5; HIF act: 0; Mot1-301 SUMO: -10; PfM18AAP inh-2: 20; CTSL1 confirm: -5

What do the screens show for `Nc1cc(C(=O)O)ccc1Nc1ccccc1`?
PfM18AAP inh-1: 54*; HIF act: 0; Mot1-301 SUMO: -5; PfM18AAP inh-2: -5; CTSL1 confirm: 0

How did Cn1c(-c2ccc([N+](=O)[O-])cc2)nc2ccccc21 do in these assays?
PfM18AAP inh-1: -2; ALR inh: -19; HIF act: 1; Mot1-301 SUMO: 0

How did CC(C)(C)c1ccc(/C=N/Nc2nncn2N)cc1 do in these assays?
PfM18AAP inh-1: 51*; ALR inh: -21; HIF act: 2; Mot1-301 SUMO: -4; PfM18AAP inh-2: -18; CTSL1 confirm: -1
